Compounds with a hit are over-represented: about 2.4% of the library has one in this group of screens.
D2 antag = antagonists of human D2 dopamine receptor; HEK293 TREx D2 cells, calcium flux, dopamine EC80; inhibition, % at 10 µM; hit rate 2% among 340,000; in the data active means inhibition above about 30%; inactive means below that, where a call was filed
Target sequence (P14416 whole entry, looked up): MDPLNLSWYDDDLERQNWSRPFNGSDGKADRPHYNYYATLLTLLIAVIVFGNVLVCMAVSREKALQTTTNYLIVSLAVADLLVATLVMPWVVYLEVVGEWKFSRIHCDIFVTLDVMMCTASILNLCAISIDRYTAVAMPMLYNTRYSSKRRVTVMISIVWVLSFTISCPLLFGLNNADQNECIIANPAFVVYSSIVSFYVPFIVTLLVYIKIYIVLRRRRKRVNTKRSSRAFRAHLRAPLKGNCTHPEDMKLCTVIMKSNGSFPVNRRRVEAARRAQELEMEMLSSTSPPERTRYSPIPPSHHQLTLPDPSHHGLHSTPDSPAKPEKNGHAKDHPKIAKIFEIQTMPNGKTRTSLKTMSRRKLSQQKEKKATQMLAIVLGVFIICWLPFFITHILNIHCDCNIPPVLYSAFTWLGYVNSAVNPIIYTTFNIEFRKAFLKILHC
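Measurement of antagonist activity uses fluorescent calcium dye in inducible HEK293 T-REx D2 cells: 10 s baseline, compound addition with 180 s read, EC80 dopamine addition with a further 180 s read.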
D2 PAM-1 = positive allosteric modulators of human D2 dopamine receptor. DiscoveRx D2 beta-arrestin cells, luminescence, 90 min; 100% = 57 uM dopamine signal. hit rate 0.23% among 360,000. P14416. AID 624464. potentiation, % (no concentration beside the values); in the data active means potentiation above about 50%; inconclusive means mostly about 30% to 49%
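PathHunter D2 cells, attached overnight at 37 deg C, received compound in DMSO plus dopamine at EC20 (50 nM final) for 90 min at 37 deg C. Beta-arrestin recruitment was read as luminescence after 1 h with detection reagent at ambient temperature.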
D2 ag-1 = activates the human D2 dopamine receptor | P14416 | HEK293 T-REx D2 cells, calcium flux agonist mode | activation, % at 2 µM | hit rate 0.53% among 340,000 | AID 485358;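 active means activation over 3 SD above normal in the single-dose calcium agonist read, cut at about 30% in these data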
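In this primary screen, compounds producing a positive calcium signal within 180 s of addition to tetracycline-induced, force-coupled HEK293 Trex D2 cells are flagged; cells are dye-loaded with a no-wash calcium kit beforehand.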
D2 ag-2 = human D2 receptor agonism in beta-arrestin assay; DiscoveRx PathHunter D2 beta-arrestin, luminescence, 90 min; 100% = 57 uM dopamine signal; activation, % (concentration not given with the values); hit rate 0.084% among 360,000; in the data active means activation above about 40%; inconclusive means between about 15% and that limit
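DiscoveRx PathHunter D2 beta-arrestin cells (2,100/well) attached overnight, then compound-stimulated 90 min at 37 C in HBSS/10 mM HEPES/0.1% Tween-20 buffer; beta-galactosidase complementation read by luminescence after 1 h at ambient temperature. Dopamine 57 uM final (EC100) as control.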
D2 PAM-2 = D2 dopamine receptor (human) potentiation | P14416 | potentiation, % at 10 µM | HEK293 T-REx D2, calcium flux, EC20 dopamine potentiation | hit rate 0.34% among 340,000;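 active means potentiation over 3 SD above the plate norm, cut at about 30% in these data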
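Potentiation of an EC20 dopamine calcium response measured kinetically over 180 s, after a preceding 180 s compound-only read flagging agonists. Cells: inducible Hek293 Trex D2 line, 4000/well, cultured overnight at 30 C before dye loading.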
Hits are given with their value; i = inactive; ? = inconclusive; nt = not tested or not shown.

SMILES | D2 antag | D2 PAM-1 | D2 ag-1 | D2 ag-2 | D2 PAM-2
Cc1ccccc1Nc1nc(N)c(C(=O)c2ccccc2Cl)s1 | nt | nt | i | nt | i
CCOC(=O)C1CCCN(Cc2ccc(-c3ccccc3)cc2)C1 (stereo unspecified) | 57.9 | i | i | i | i
O=[N+]([O-])c1ccccc1OCCCN1CCc2ccccc2C1 | 75 | i | i | i | i
COc1cc(NC(=O)c2nc3cc(C)c(C)cc3n(C)c2=O)cc(OC)c1OC | nt | nt | i | nt | i
CC1CCCCN1Cc1c(C#N)c2ccccc2n1C (stereo unspecified) | 40 | i | i | i | i
COc1cc(/C=C(\C#N)C(=O)Nc2ccccc2C(=O)O)cc(Cl)c1OC | i | i | i | i | 40.2
COc1ccc(C)cc1NC(=O)COCc1cc(-c2ccc(F)cc2)on1 | nt | nt | i | nt | i
Cc1[nH]n2c(=O)c3c(nc2c1-c1ccc(Cl)cc1)CCC3 | 74.8 | i | i | i | i
Cc1c(O)ccc(C(=O)CN2CCN(c3ccccc3F)CC2)c1O | i | i | i | i | i
COc1ccc(S(=O)(=O)N2CCC(n3c(C(F)(F)F)nc4cccnc43)CC2)cc1OC | nt | nt | i | nt | nt
O=C(CN1CCSC1=O)N1CCN(S(=O)(=O)c2ccccc2)CC1 | 37 | i | i | i | i
COc1ccc(NC(=O)CCc2nc3c(C)nn(-c4ccc(C)cc4)c3n(C)c2=O)c(OC)c1 | nt | nt | i | nt | i
CCOC(=O)CN(C(=O)CSc1nnc2c(n1)[nH]c1ccc(F)cc12)c1ccccc1 | 72 | i | i | i | i
COc1ccc(C2=C(C(C)=O)Sc3nnc(-c4ccc(Cl)cc4)n3N2C(C)=O)cc1OC | nt | nt | i | nt | i
CC(C)CCNC(=O)C1CCC(CNS(=O)(=O)c2ccc(Cl)cc2)CC1 (stereo unspecified) | 34.2 | i | i | i | i
CCC(Sc1nc(-c2ccccc2F)nc2c1Cc1c(CO)cnc(C)c1O2)C(=O)Nc1cc(C)ccc1C (stereo unspecified) | nt | nt | i | nt | i
c1ccc(CN2CCC(Nc3nc(-c4cccnc4)nc4ccccc34)CC2)cc1 | 49.4 | i | i | i | i
c1ccc(Cc2nnc3sc(-c4cccs4)nn23)cc1 | 73.1 | i | i | i | i
CC(NC(=O)CCC(=O)Nc1ccccc1O)c1ccccc1 (stereo unspecified) | nt | i | nt | i | nt
COc1ccccc1N1CCN(CCCOc2ccc(F)cc2)CC1 | 89 | i | i | i | i
COc1cc(OC)cc(C(=O)OCC(=O)Nc2ccc3[nH]c(=O)[nH]c3c2)c1 | 35.5 | i | i | i | i
Cn1c(C(=O)NCCCN2CCc3ccccc3C2)cc2c(=O)n(C)c3ccccc3c21 | 80.5 | i | i | i | i
CCOC(=O)c1ccc(NS(=O)(=O)c2c(C)[nH]c(C)c2C(=O)N2CCCCC2)cc1 | 69 | i | i | i | i
COCCn1cnc2c1c(=O)n(Cc1ccccc1C#N)c(=O)n2Cc1ccccc1 | i | i | i | i | 36
O=C(NCc1ccc(Cl)cc1)C1CCN(S(=O)(=O)c2ccc3c(c2)CCCN3C(=O)C2CCC2)CC1 | nt | nt | nt | nt | i
SMILES | D2 antag | D2 PAM-1 | D2 ag-1 | D2 ag-2 | D2 PAM-2
COc1cc(CN2CCc3ccccc3C2)ccc1O | i | i | i | i | i
COc1cc(C(=O)NC23CC4CC(CC(C4)C2)C3)cc(OC)c1OC | i | i | i | i | i
CC(C)(C)NC(=O)C(c1ccco1)N(C(=O)c1csnn1)c1ccccc1 (stereo unspecified) | i | i | i | i | 36
O=C(Nc1nc2c(s1)CN(Cc1ccccc1)CC2)C1CCC1 | 51 | i | i | i | i
CC[C@@]12C(=O)N(c3cccc(Br)c3)C(=O)N1[C@H](c1ccc(Br)cc1)[C@@H]1C(=O)N(C(C)(C)C)C(=O)[C@@H]12 | 32 | i | i | i | i
CC(C)N(C(C)C)S(=O)(=O)c1ccc(N2CCc3ccccc3C2)nc1 | i | i | i | i | i
COc1ccccc1C(=O)NCc1nc2cccnc2n1Cc1ccc(F)cc1 | nt | nt | i | nt | i
CCN(CC)C(=O)c1sc2c(c1C)c(=O)n(CCc1ccccc1)c(=O)n2Cc1ccc(F)cc1Cl | nt | nt | i | nt | i
Cc1c(CCNC(=O)C(C)(C)C)sc2nc(-c3ccc(F)cc3)nn12 | nt | nt | i | nt | i
CC(/C=N/NC(=O)c1cccc(F)c1)=C\c1ccccc1 | 33 | i | i | i | i
COc1ccc(CN2CCSCC2)c(OC)c1C | i | i | i | i | i
c1cnc2ccc(C(c3nnnn3C3CCCCC3)N3CCCCC3)cc2c1 (stereo unspecified) | i | i | i | i | 42
CCn1nnnc1SCC(=O)N1CCCCC1 | i | i | i | i | i
N#Cc1c(-c2ccco2)cc(-c2cccnc2)nc1N | i | i | i | i | i
CC(C)c1nc(SCC(=O)Nc2nccs2)c2ccccc2n1 | i | i | i | i | i
CC(C)N(Cc1ccccc1)S(=O)(=O)c1ccc(N2CCCCS2(=O)=O)cc1 | nt | nt | i | nt | i
COCc1nnc(NC(=O)C2CC(=O)N(CCc3ccc(F)cc3)C2)s1 (stereo unspecified) | 30 | i | i | i | i
Cc1cc(=O)[nH]c(NN=C2CCC(C(C)(C)C)CC2)n1 (stereo unspecified) | i | i | i | i | 32.3
CC(Sc1nc(-c2ccccc2)cc(C(F)(F)F)n1)C(=O)O (stereo unspecified) | i | i | i | i | i
COc1ccc(S(=O)(=O)N2CCC(C(=O)NCCN3CCOCC3)CC2)cc1C | 34 | i | i | i | i
CCOC(=O)C1CCCN(Cc2cccc(Oc3ccccc3)c2)C1 (stereo unspecified) | 39.5 | i | i | i | i
Cc1c(C(=O)NCCc2ccc(S(N)(=O)=O)cc2)cccc1[N+](=O)[O-] | i | i | i | i | i
C/C(=N\NC(=O)CSCc1ccc([N+](=O)[O-])cc1)c1ccccc1O | 77.0 | i | i | i | i
CCC(=O)N1CCc2cc(S(=O)(=O)NCCC(=O)N3CCc4ccccc4C3)ccc21 | i | i | i | i | i
CC(C)Cn1c(SCc2nc3ccccc3c(=O)[nH]2)nc2ccccc2c1=O | i | i | i | i | 35.6
SMILES | D2 antag | D2 PAM-1 | D2 ag-1 | D2 ag-2 | D2 PAM-2
CC(C)c1nnc(NC(=O)CCC(=O)Nc2ccc(Cl)cc2)s1 | 41 | i | i | i | i
CC(C)(C)N(NC(=O)c1ccccc1)C(=O)c1ccc(C(=O)N(NC(=O)c2ccccc2)C(C)(C)C)cc1 | 33.0 | i | i | i | i
CCOc1ccc(S(=O)(=O)NCC(c2ccco2)S(=O)(=O)c2ccc(F)cc2)cc1 (stereo unspecified) | nt | nt | i | nt | i
COC(=O)CN1C(=O)CSc2ccc(S(=O)(=O)Nc3c(C)cc(C)cc3C)cc21 | nt | nt | i | nt | i
CCCNC(=O)C1CCC(Cn2c(=O)c3sccc3n(CC(=O)N(CC)CC)c2=O)CC1 (stereo unspecified) | nt | nt | i | nt | i
CCCCNC(=O)Cc1coc2ccc3ccccc3c12 | i | i | i | i | 32.6
COCCn1nnnc1CN1CCSCC1 | i | i | i | i | i
